Bioassay records (PubChem BioAssay)
VP16 counter: inhibits Gal4-VP16 luciferase reporter, ROR gamma counter-screen | Potency, µM (highest dose often 53.6 µM), most hits filed as inhibitors | 310,000 tested, 3.5% active | Drosophila S2 Gal4-VP16 UAS-luciferase, luminescence, 20 h;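 also: Gal4-VP16 expression switched on by copper sulfate through the metallothionein promoter; nearly all actives have a fitted effect of over 50% in size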
TSHR antagonist: blocks TSH signaling through the human TSH receptor. P16473. TSHR-expressing cells, TSH-stimulated cAMP HTRF, 2 h; active compounds read low. activity change, negative = inhibition, % at 11.5 µM. 330,000 tested, 0.2% active;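 active = activity change below a set negative limit, meaning inhibition stronger than a set level, cut at about -70% in these data; inconclusive = activity change between two set negative limits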
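Read-out is FRET at 665 nm (cryptate excitation 337 nm) from a cryptate-tagged anti-cAMP antibody, competed by cell cAMP against cAMP-d2. Compounds are tested on freshly harvested TSHR cells challenged with 4nM TSH (EC80) for 2 hours at 37 deg C.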
RORg inh: inhibitors of mouse ROR gamma transcriptional activity; Drosophila S2 Gal4-RORgamma UAS-luciferase reporter, 20 h; Potency, µM (series often up to 53.6 µM), hits mostly inhibitors; 310,000 tested, 5.4% active; AID 2551; also: nearly all actives have a fitted effect of over 60% in size
Target sequence (P51450 whole entry, looked up, the tested form may be a part): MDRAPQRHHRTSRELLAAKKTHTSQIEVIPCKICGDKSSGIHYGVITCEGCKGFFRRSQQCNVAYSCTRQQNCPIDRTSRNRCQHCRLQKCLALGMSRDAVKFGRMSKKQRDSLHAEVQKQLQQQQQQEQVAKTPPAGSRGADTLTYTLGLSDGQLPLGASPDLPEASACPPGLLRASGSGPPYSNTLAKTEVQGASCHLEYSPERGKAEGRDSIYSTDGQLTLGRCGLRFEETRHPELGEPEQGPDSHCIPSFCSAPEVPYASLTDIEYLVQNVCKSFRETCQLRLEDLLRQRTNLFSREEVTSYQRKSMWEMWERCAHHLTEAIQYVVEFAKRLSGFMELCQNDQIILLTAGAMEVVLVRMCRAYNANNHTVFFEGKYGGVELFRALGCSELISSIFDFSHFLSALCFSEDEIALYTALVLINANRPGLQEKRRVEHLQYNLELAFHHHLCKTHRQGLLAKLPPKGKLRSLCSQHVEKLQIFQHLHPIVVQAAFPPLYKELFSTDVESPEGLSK
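Luciferase reporter read in Schneider cells carrying Gal4-RORγ (mouse) and UAS-Photinus luciferase; cells given compound 1 h before 700 uM copper sulfate induction, then incubated 20 h at ambient temperature.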
ELG1 DNA repair: inhibitors of ELG1-dependent DNA repair in HEK293T cells; HEK293T ELG1-luciferase reporter, luminescence, 16 h; DNA damage induced by 5-fluorouridine; Potency, µM (series often up to 46.1 µM), most hits filed as inhibitors; 330,000 tested, 2.3% active; also: nearly all actives have a fitted effect of over 55% in size
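HEK293T cells expressing luciferase-tagged ELG1 (2,000/well) received 5-Fluorouridine plus compound or DMSO for 16 hr at 37 °C. Luciferase was read by ONE-Glo luminescence after 30 min at room temperature.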
Coupling enz: counter-screen for Giardia aldolase inhibitors: coupling enzyme system. coupling enzyme system counterscreen, AmpLite Red fluorescence. activity change, negative = inhibition, % at 58.2 µM, hits read low. 290,000 tested, 0.67% active. AID 2472; in the data active = activity change below about -30%
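Fluorescence at 525 nm excitation and 598 nm emission measured inhibition of the coupled detection system without aldolase. Compounds (at 57.5 uM final) were preincubated 10 min at room temperature with coupling enzyme reagent before a 20 min substrate/AmpLite Red step.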
Large screens that a line does not name were inactive. Sampled rows, rich in hits. Any-hit rate of the full collection: about 8%. Unless noted, calls follow the shape of the dose curve; as a rule, active = well fitted curve in the direction sought with a large enough effect; inconclusive = small, poorly fitted or top-dose-only effect, or another doubt; inactive = no such curve, though single readings can be large; an effect the other way counts as inactive or inconclusive.

COc1ccc(-c2ccc(/C=N/N3C(=O)C4C5C=CC(C6CC56)C4C3=O)o2)c([N+](=O)[O-])c1 (stereo unspecified)	RORg inh inconclusive, ELG1 DNA repair 18.4µM
CC(=O)NC12CC3CC(C1)CC(C(=O)Nc1c(C)n(C)n(-c4ccccc4)c1=O)(C3)C2	VP16 counter inconclusive (no result: Coupling enz)
N#CCSc1nnc(-c2sc3ccccc3c2Cl)o1	RORg inh inconclusive, ELG1 DNA repair inconclusive
CN(C(=O)c1ccc(NC(=O)Cc2cccc(NC(=O)C3CCN(C(=O)C4CCCC4)CC3)c2)cc1)C1CCCC1	none (no result: VP16 counter, RORg inh, Coupling enz)
CC(=O)c1ccc(N/C=C\C(=O)c2ccc(C)cc2)cc1	ELG1 DNA repair inconclusive
COC(=O)CCSCc1cn2cc(Cl)ccc2n1	VP16 counter inconclusive, RORg inh 6.3µM, ELG1 DNA repair inconclusive
Cc1ccc(CC(Cc2nc3ccccc3[nH]2)c2nc3ccccc3[nH]2)cc1 (stereo unspecified)	VP16 counter inconclusive, RORg inh inconclusive (no result: TSHR antagonist, ELG1 DNA repair)
O=C(Nc1ccc(N2CCN(C(=O)c3cccs3)CC2)cc1)c1ccc([N+](=O)[O-])o1	VP16 counter inconclusive, RORg inh 13µM, ELG1 DNA repair inconclusive (no result: Coupling enz)
COc1ccc(-c2nc(-c3ccccc3)nc(N3CCN(C)CC3)c2C#N)cc1	ELG1 DNA repair 20.6µM
Cc1ccc(/C(N)=N/OC(=O)c2cccs2)cc1	VP16 counter inconclusive, RORg inh inconclusive, ELG1 DNA repair inconclusive
CCOC(=O)C1CCCN(CCC(=O)Nc2cc(OC)ccc2OC)C1 (stereo unspecified)	none
CC(=O)c1ccc(N2CCN(C(=O)c3ccc(Cn4c(=S)[nH]c5ccc(N6CCOCC6)cc5c4=O)cc3)CC2)cc1	ELG1 DNA repair inconclusive
C=CCn1c(=O)[nH]c2cc(C(=O)N3CCN(c4cccc(Cl)c4)CC3)ccc2c1=O	VP16 counter inconclusive, ELG1 DNA repair inconclusive
CCN(Cc1ccccc1)S(=O)(=O)c1cc(C(=O)NCC2CCCCC2)ccc1OC	ELG1 DNA repair 23.1µM
CC(=O)Nc1oc(-c2cccc3ccccc23)nc1C#N	ELG1 DNA repair inconclusive (no result: VP16 counter, RORg inh, Coupling enz)
CCC1(c2ccc(F)cc2)NC(=O)NC1=O (stereo unspecified)	none
O=[N+]([O-])c1cccc(-c2ccc(/C=N/n3c(-c4ccccc4)n[nH]c3=S)o2)c1	VP16 counter 10µM, ELG1 DNA repair inconclusive
CSc1ccccc1C(=O)C1CCCN(C(=O)c2cncs2)C1 (stereo unspecified)	none
CCN(CC)c1ccc(CNc2nc3ccccc3n2C)cc1	none
CN(c1ccccc1)S(=O)(=O)c1cccc(NC(=O)CSc2n[nH]c(N)n2)c1	VP16 counter 7.08µM, RORg inh inconclusive, ELG1 DNA repair 20.6µM
Cn1nc(C(C)(C)C)cc1C(=O)NCc1cc(F)cc2c1OCOC2	VP16 counter 3.5µM, RORg inh inconclusive, ELG1 DNA repair 2.6µM
CCOC(=O)c1sc(NC(=O)c2sccc2C)cc1C	RORg inh inconclusive, ELG1 DNA repair inconclusive
N#CC1=C(S)N(c2ccccc2)C(c2ccc(-c3cccc(Cl)c3)o2)NC1=O (stereo unspecified)	VP16 counter inconclusive, RORg inh 13µM
CCCC(NC(=O)CCc1c(C)c2cc3c4c(oc3c(C)c2oc1=O)CCCC4)C(=O)O (stereo unspecified)	RORg inh 0.794µM
CN(C(=O)COC(=O)/C=C/c1cn(-c2ccccc2)nc1-c1ccc2c(c1)OCCO2)C1CCS(=O)(=O)C1 (stereo unspecified)	ELG1 DNA repair 21µM
NC(=S)Nc1nc2ccccc2[nH]c1=O	RORg inh inconclusive
Cc1cccc(OCc2n[nH]c(=S)n2Cc2ccccc2)c1	VP16 counter inconclusive, RORg inh 2µM
CN1CCN(NC(=O)c2cc(-c3cccc(Cl)c3)nc3ccccc23)CC1	RORg inh inconclusive
CCOC(=O)/C(=C\c1ccc(Cl)cc1)c1nc2sc(C)c(C)c2c(=O)[nH]1	VP16 counter 11µM, RORg inh inconclusive, ELG1 DNA repair inconclusive
CC1=CCC(C(=O)O)C(C(=O)NC2CCCCC2)C1 (stereo unspecified)	none
